Hits are enriched below; roughly 8% of the tested compounds scored in any of these assays.
KB-3-1 cytotox: kills parental KB-3-1 adenocarcinoma cells | KB-3-1 viability, CellTiter-Glo ATP luminescence, 72 h | Potency, µM (highest dose often 46.1 µM), actives largely listed as cytotoxic | 1.4% of 400,000 active | AID 1347075; further: on the % scale 0 is the no-effect control and ±100 the full control effect; nearly all actives have a fitted effect of over 60% in size
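Viability of parental KB-3-1 cells, measured by CellTiter-Glo luminescence, followed a 72 h incubation at 37 °C with pinned compounds in phenol-red-free DMEM containing 10% FBS.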
KB-V1 cytotox: kills drug-selected multidrug resistant KB-V1 cells; 3.4% of 400,000 active; Potency, µM (highest dose often 46.1 µM), most hits filed as cytotoxic; KB-V1 MDR cells viability, CellTiter-Glo, 72 h; further: on the % scale 0 is the no-effect control and ±100 the full control effect; nearly all actives have a fitted effect of over 60% in size
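Drug-selected KB-V1 cells, grown in DMEM lacking phenol red with 10% FBS, receive compound titrations; after three days at 37 degrees C, surviving cell ATP is quantified by CellTiter-Glo luminescence and responses normalized and curve-fitted.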
HT1080-NT tox: kills 2HG-producing HT-1080-NT fibrosarcoma cells. HT-1080-NT fibrosarcoma viability, CellTiter-Glo ATP luminescence, 48 h. Potency, µM (series often up to 46.1 µM), inactives show top-dose activity, negative = less viability, actives largely listed as cytotoxic. 1.6% of 360,000 active;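 further: NT is the 2HG producing partner of a matched IDH1 knockdown line; 0% = DMSO-treated cells and -100% = media-only wells without cells; nearly all actives have a fitted effect of over 55% in size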
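Compounds were tested in concentration-response format on HT-1080-NT cells for 48 hours at 37 degrees C. Cell viability came from CellTiter-Glo luminescence; curves were classified by r2, response magnitude and activity.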
SW480 rerep: induces DNA re-replication in SW480 colon adenocarcinoma cells. SW480 DNA re-replication, Hoechst DNA content imaging, 48 h. Potency, µM (doses to about 46.1 µM), inactives show at the highest dose re-replication activation, actives largely listed as activators. 1.8% of 340,000 active. AID 624297; further: % of control where 0% means no effect; nearly all actives have a fitted effect of over 55% in size
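Treated cells incubate 48 hr (37 C, 5% CO2), are stained 40 min with Hoechst, and nuclear fluorescence is enumerated; a rise in nuclei with high DNA signal marks re-replication.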
MCF10A rerep: induces DNA re-replication in MCF 10a normal breast cells; Potency, µM (highest dose often 46.1 µM), for the others: at the highest dose activity, positive = re-replication, hits mostly activators; 2.9% of 350,000 active; MCF 10A DNA re-replication, Hoechst nuclear intensity, 48 h; further: % of control where 0% means no effect; nearly all actives have a fitted effect of over 50% in size
HT1080 IDH1KD tx: HT-1080 IDH1 knockdown cell toxicity (counter line). HT-1080 IDH1 knockdown viability, ATP luminescence, 48 h. Potency, µM (highest dose often 46.1 µM), for inactives: at the highest dose activity, negative = toxicity, most hits filed as cytotoxic. 2% of 360,000 active;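 further: 0% = DMSO wells and -100% = cell-free medium wells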
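Knockdown cells (IDH1KD HT-1080) received compounds 2 h after plating at 750 cells/well and were kept 48 h at 37 °C in 5% FBS RPMI. A CellTiter-Glo luminescence read gave % activity for curve fitting.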
Active calls of the source: *; i = inactive; ? = inconclusive; . = no result given; ! = repeats disagree; [ ] = dose if it differs, or a comment. The call rests on the fitted dose curve; in most records, active means well fitted curve in the direction sought with a large enough effect; inconclusive means small, poorly fitted or top-dose-only effect, or another doubt; inactive means no such curve, though single readings can be large; an effect the other way counts as inactive or inconclusive. Potency means the concentration at half of the fitted maximal effect.

SMILES	KB-3-1 cytotox	KB-V1 cytotox	HT1080-NT tox	SW480 rerep	MCF10A rerep	HT1080 IDH1KD tx
Cc1cc(C)c(NC(=O)Nc2ccccc2)c(C)n1	i	?	-5%	8%	15%	0%
Cc1ccc(S(=O)(=O)N(C)c2ccc(C(=O)NCC(c3ccco3)N(C)C)cc2)cc1 (centres undefined)	i	i	3%[9.24 µM]	-1%	9.2µM*	7%
CCOc1ccccc1NC(=O)C(OC(=O)c1ccc(CC)cc1)c1ccccc1 (centres undefined)	?	i	-11%	-5%	7%	-2%
Cc1ccc(S(=O)(=O)c2c(C)cc(C)nc2Cl)c(C)c1	i	i	-3%	0%	6%	-3%
O=C(NCCC1CCCCN1S(=O)(=O)c1ccccc1)C(=O)NC1CCCC1 (centres undefined)	i	?	1%	-2%	3%	3%
CCc1ccccc1NC(=O)c1cc(S(=O)(=O)N2CCC(C)CC2)cn1C	i	?	.	.	.	.
Cc1nc(Nc2nc(CSc3nc4ccccc4[nH]3)cc(=O)[nH]2)nc2ccccc12	?	i	4.1µM*	?	12µM*	4.6µM*
Cc1ccc(NC(=O)c2ccc(OC(=O)c3ccco3)cc2)cc1	i	i	4%	?	21µM*	-19%
COc1ccc(-n2c(=O)c3ccccc3n(CC(=O)NCC3CCCO3)c2=O)cc1 (centres undefined)	i	i	6%	-37%	-38%	8%
NC(=O)c1cccn1-c1ncc(C(F)(F)F)cc1Cl	i	i	13%	-7%	-7%	14%
CC1CCCN(S(=O)(=O)c2ccc(NC(=O)CN3CCCCC3)cc2)C1 (centres undefined)	i	i	-1%	14%	?	2%
CCCCCC1(C)NC(=S)N(c2ccccc2)N1 (centres undefined)	i	i	?	-3%	2%	?
CCOC(=O)/C(C#N)=C1/SC(CCO)C(=O)N1c1ccccc1 (centres undefined)	i	i	3%	-1%	5%	7%
COc1cc(OC)c(OC)cc1/C=C1/Cc2ccccc2C1=O	i	i	8%	9%	-1%	-1%
O=[N+]([O-])c1ccc(/C=N/Nc2nc(-c3ccccc3)c3cc(Br)ccc3n2)o1	i	i	14%	0%	2%	22%
C(=C\c1ccccc1)/CN1CCN(C(CCc2ccccc2)c2nnnn2-c2ccc3c(c2)OCCO3)CC1 (centres undefined)	i	i	?	.	.	?
Clc1ccc(OCc2nc(-c3ccccn3)n[nH]2)cc1	?	4.6µM*	?	?	?	10µM*
COc1cccc(-c2nnc(SCC(=O)N(C(C)C)C(C)C)o2)c1	i	18µM*	0%	0%	?	-1%
CN1C(=O)N(C)C2(c3ccccc3)NC(=O)NC12c1ccccc1 (centres undefined)	i	i	-6%	0%	10%	1%
CCn1c(SC)nc2c(c1=O)SC(C)C2 (centres undefined)	i	i	8%	-17%	21µM*	2%
Cc1ccccc1N=C1SC(CC(=O)Nc2ccc3ccccc3c2)C(=O)N1Cc1ccccn1 (centres undefined)	?	21µM*	?	?	19%	-3%
OCCNc1c2ccccc2nc2ccccc12	?	?	23µM*	-4%	-11%	23µM*
Cc1cccc(Cn2cnc3c(NS(C)(=O)=O)c(C)c(C)cc32)c1	?	i	-9%	-2%	0%	-26%
Cc1cccc(Nc2nc(N3CCCC3)nc(N3CCCC3)n2)c1	i	9.2µM*	9%	?	21µM*	7%
Cc1ccccc1C1C=C(c2ccc(Cl)cc2)Nc2nnnn21 (centres undefined)	i	i	.	.	.	.
SMILES	KB-3-1 cytotox	KB-V1 cytotox	HT1080-NT tox	SW480 rerep	MCF10A rerep	HT1080 IDH1KD tx
CCOC(=O)C1=C(C)NC(=O)NC1c1cn(-c2ccccc2)nc1-c1cccs1 (centres undefined)	i	21µM*	?	0%	?	?
Cc1cccc(C)c1NC(=O)COC(=O)c1cc(-c2cccnc2)nc2ccccc12	i	i	6%	0%	12µM*	1%
N#Cc1cc(O)c(-n2nnc3ccccc32)cc1C#N	i	i	2%	-12%	16%	-8%
O=C(NC(c1ccc(F)cc1)c1ccc2ccccc2n1)C1CCN(Cc2cccc(C(F)(F)F)c2)CC1 (centres undefined)	?	?	6.5µM*	.	.	5.8µM*
CCOC(=O)c1ccc(NC(=O)CC2C(=O)N(c3ccc(F)cc3)C(=O)N2CCC(C)C)cc1 (centres undefined)	21µM*	?	5%[9.24 µM]	18%	?	?
Cc1sc(NC(=O)CSc2nnc(-c3ccccc3)o2)c(C#N)c1C	i	i	14%	-3%	?	9%
O=c1cc(NCCO)c2ccccc2o1	i	i	0%	-80%	-1%	14%
CCOC(=O)C1=C(C)NC(=S)N(C(C)=O)C1c1ccc(Cl)cc1 (centres undefined)	i	i	?	-1%	-3%	13µM*
CC(=O)c1ccc(OCC(O)CN2CCN(Cc3ccccc3)CC2)cc1 (centres undefined)	i	i	0%	3%	1%	-1%
CC1=CC(C)(C)N(S(=O)(=O)c2ccc(C)cc2)c2ccc(C)cc21	6.5µM*	?	3.2µM*	7%	-2%	6.3µM*
CSCCC(NC(=O)/C(=C/c1ccc(F)cc1)NC(C)=O)C(=O)O (centres undefined)	i	i	12%	-1%	14%	-3%
Cc1ccc(-c2csc3nc[nH]c(=O)c23)cc1	i	i	?	-57%	0%	13%
O=C(Nc1ccccc1Cc1ccccc1)c1ccccc1NS(=O)(=O)c1ccc(Cl)s1	?	2.6µM*	16µM*	?	9.2µM*	?
COc1cc(SC)ccc1C(=O)OCC(=O)N1CC(=O)Nc2ccccc21	i	i	-2%	1%	1%	-4%
CCOC(=O)c1c(C)n(C)c2cc(Br)c(OC)cc12	i	?	6%	-59%	-1%[9.22 µM]	6%
O=C(OCc1ccc(Br)cc1)c1ccncc1	i	i	-1%	?	7%	9%
Cc1ccccc1NC(=O)Cc1nc(COC(=O)c2ncc(Cl)c(Cl)c2Cl)cs1	i	i	-23%	6.5µM*	?	-1%

Assay outcomes deposited in PubChem by National Center for Advancing Translational Sciences (NCATS).
